# Experimental data: PubChem BioAssay (Tox21)
# Results filed as inconclusive are left out. Values without a mark were called inactive. Active and inactive are the calls of the source. Calls follow the shape of the dose curve; as a rule, active = well fitted cell-killing curve with a large enough effect in the repeat runs; inconclusive = weak or mixed curves, or effect the other way; inactive = flat fitted curve, though single readings scatter.
# Assay: qHTS assay to identify small molecule antagonists of the constitutive androstane receptor (CAR) signaling pathway - cell viability counter screen (AID 1224837); also: nearly all actives have a fitted effect of over 45% in size
# Settings: HepG2-CYP2B6-hCAR viability, CellTiter-Fluor, 23 h, co-treated with 50 nM CITCO; series mostly up to 92.4 µM; activity change, negative = cytotoxicity: at the top concentration
# Outline: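 Viability was measured with CellTiter-Fluor in a HepG2 line carrying stably transfected hCAR and a CYP2B6-2.2kb construct. Cells were exposed for 23 hr at 37 C to 15 compound concentrations with 50 nM CITCO as agonist.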
# % is scaled to controls: 0 for no effect and ±100 for the full control effect; potency is read from the fitted curve at half-maximal effect.
Structure (SMILES),"activity change, negative = cytotoxicity",Potency
CC1(C)COCN1,2.38%,–
CCCCOC(=O)C(C)CC (stereo not given),1.25%,–
CO[Si](CCC1CCC2OC2C1)(OC)OC (stereo not given),8.73%,–
Clc1ccc(C(c2ccccc2Cl)C(Cl)Cl)cc1 (stereo not given),–,inactive
CC1=CCC(=O)O1,3.42%,–
COc1cccc(OC)c1O,2.45%,–
C=C(C)CCCC,-6.27%,–
CCOCOCC,-3.59%,–
CCN=C1C=CC(=C(c2ccc(N(CC)CC)cc2)c2ccc(N(CC)CC)cc2)c2ccccc21,–,6.08 µM (active)
CCCC(=O)OCC(COC(=O)CCC)OC(=O)CCC,4.56%,–
CCO[Si](C)(C)OCC,1.59%,–
CS(C)(=O)=O,-13%,–
CCCCCCCCCCCCN(CCO)CCO,–,68.3 µM (active)
CC(C)=CCCC(C)O (stereo not given),6.26%,–
C#CC(O)CCC (stereo not given),0.823%,–
C/C=C/C(=O)C1=C(C)CCCC1(C)C,-2.97%,–
CCc1cccc(CC)c1NC(=O)C(=O)O,0.164%,–
COc1ccccc1C=O,0.767%,–
CCOC(=O)CN,8.19%,–
Cc1cccc(C)c1NC(=O)CN1CCN(CCCC(c2ccc(F)cc2)c2ccc(F)cc2)CC1,–,23.7 µM (active)
O=C1OC(OC(=O)c2cccnc2Nc2cccc(C(F)(F)F)c2)c2ccccc21 (stereo not given),-5.44% [at 42.5 µM],–
C=CC/C=C/C/C=C/C/C=C/C,4.83%,–
CCOC(OCC)C(=O)c1ccccc1,-1.94%,–
Oc1cc2ccccc2cc1O,-0.302%,–
Cc1cccc(N(C)C)c1,4.84%,–
CCCCCCCC/C=C/CCCOC(C)=O,0.657%,–
Cc1cncc(C)c1,4%,–
O=CC1CC1,2.69%,–
CCCCOCC,-0.785%,–
CCc1cccc(CC)c1N(COC)C(=O)CS(=O)(=O)O,-4.37%,–
